Rows were chosen to be rich in hits. Some 8.1% of all compounds tested hit in one or more screens of this group.
MITF inhib: inhibitors of MITF. actives 0.28% (n = 37,000). inhibition, % (no concentration beside the values). TRPM1 promoter luciferase, luminescence, 24 h; in the data active = inhibition above about 85%; inconclusive = no clear call, values can overlap the other calls; inactive = below about 68%;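 note: human melanocyte line stably carrying TRPM1 promoter luciferase reporter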
Shh pathway inh: blocks Sonic Hedgehog signaling; actives 2.1% (n = 22,000); inhibition, % (test concentration not listed); Shh-LIGHT2 Gli-luciferase reporter, 30 h;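 active = mean inhibition across valid replicates above about 65%, limit read from the data; inconclusive = mean under the limit, yet half or more replicates past it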;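 note: pathway switched on by Shh-conditioned medium diluted 1 in 25 in low serum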
NOMO-1 viab: STK33 inhibitor candidate reducing NOMO-1 cell viability | AID 2330 | actives 7.5% (n = 37,000) | NOMO-1 AML viability, CellTiter-Glo luminescence, 72 h | inhibition, % (no concentration beside the values); in the data active = inhibition above about 80%; inconclusive = no clear call, values can overlap the other calls
A number is an active result.

`COc1ccc(NC(=O)Nc2ccc3c(c2)C(=O)N([C@@H](C)CO)C[C@@H](C)[C@@H](CN(C)Cc2ccc4c(c2)OCO4)O3)cc1` gave MITF inhib inactive and NOMO-1 viab inactive.
C[C@H]1CN([C@@H](C)CO)C(=O)c2cccc(NC(=O)C3CC3)c2O[C@@H]1CN(C)Cc1ccc2c(c1)OCO2 was read as MITF inhib inactive, Shh pathway inh inactive and NOMO-1 viab inactive.
Screening C[C@H]1CN([C@@H](C)CO)C(=O)Cc2cc(NC(=O)Nc3ccc(F)cc3)ccc2O[C@H]1CN(C)Cc1ccc(-c2ccccc2)cc1 returned MITF inhib inactive, Shh pathway inh inactive and NOMO-1 viab 110.
C[C@@H]1CN([C@@H](C)CO)C(=O)c2cc(NC(=O)CCC(F)(F)F)ccc2O[C@H]1CN(C)Cc1ccc(Cl)c(Cl)c1 was read as MITF inhib inactive, Shh pathway inh inactive and NOMO-1 viab inactive.
`C=C1C(=O)O[C@H]2C1CCC(C)=C1C(=O)C=C(C)[C@@H]12` (stereo not given in full) gave MITF inhib inactive, Shh pathway inh inactive and NOMO-1 viab 115.
`Cc1ccc(S(=O)(=O)Nc2ccc3c(c2)CC(=O)N([C@H](C)CO)C[C@@H](C)[C@@H](CN(C)Cc2ccc(-c4ccccc4)cc2)O3)cc1` gave MITF inhib inactive, Shh pathway inh inactive and NOMO-1 viab inactive.
Screening C[C@@H]1CN([C@@H](C)CO)C(=O)c2cc(NC(=O)Nc3ccc4c(c3)OCO4)ccc2O[C@@H]1CN(C)Cc1ccc2c(c1)OCO2 returned MITF inhib inactive, Shh pathway inh inactive and NOMO-1 viab inactive.
O=C(CC1(O)C(=O)N(Cc2ccccc2)c2ccc(Br)cc21)c1ccco1 (stereo not given) was read as MITF inhib inactive and NOMO-1 viab 114.1.
C[C@H]1CN([C@@H](C)CO)C(=O)c2cccc(NC(=O)c3nc4ccccc4s3)c2O[C@H]1CN(C)C(=O)Nc1ccc(C(F)(F)F)cc1 was read as MITF inhib inactive, Shh pathway inh inactive and NOMO-1 viab 110.
CCOC(=O)c1ccc(NC(=O)c2ccco2)cc1 was read as MITF inhib inactive, Shh pathway inh inactive and NOMO-1 viab inactive.
Screening CC1=Nc2ccc(C(F)(F)F)cc2C1(C)C returned MITF inhib inactive, Shh pathway inh inactive and NOMO-1 viab inactive.
O=C(CCc1ccc(O)cc1)c1c(O)cc(O[C@@H]2O[C@H](CO)[C@@H](O)[C@H](O)[C@H]2O)cc1O was read as MITF inhib inactive, Shh pathway inh inactive and NOMO-1 viab inactive.
`C[C@@H]1CN([C@H](C)CO)C(=O)Cc2cc(NC(=O)Nc3ccccc3)ccc2O[C@H]1CN(C)S(=O)(=O)c1ccccc1` gave MITF inhib inactive and NOMO-1 viab inactive.
CNc1cc(=O)n(-c2ccccc2)c(=O)n1-c1ccccc1 was read as MITF inhib inactive, Shh pathway inh inactive and NOMO-1 viab inactive.
`C[C@H]1CN([C@@H](C)CO)C(=O)c2cc(NC(=O)Nc3ccc(C(F)(F)F)cc3)ccc2O[C@H]1CN(C)Cc1ccc(Oc2ccccc2)cc1` gave MITF inhib inactive, Shh pathway inh inactive and NOMO-1 viab 83.0.
`COc1ccc(NC(=O)N(C)C[C@H]2Oc3ccc(NS(=O)(=O)c4ccc(Cl)cc4)cc3CC(=O)N([C@@H](C)CO)C[C@H]2C)cc1` gave MITF inhib inactive, Shh pathway inh 67 and NOMO-1 viab inactive.
COc1ccc(CN(C)C[C@@H]2Oc3c(NC(=O)Nc4ccc5c(c4)OCO5)cccc3C(=O)N([C@@H](C)CO)C[C@H]2C)cc1 was read as MITF inhib inactive, Shh pathway inh inactive and NOMO-1 viab 87.0.
COc1ccc(CN(C)C[C@H]2Oc3c(NC(=O)Nc4ccc(C(F)(F)F)cc4)cccc3C(=O)N([C@@H](C)CO)C[C@@H]2C)cc1 was read as MITF inhib inactive, Shh pathway inh inconclusive and NOMO-1 viab 101.
CN1CCc2c(-c3cccs3)nc(OCc3ccccc3Br)c(C#N)c2C1 was read as MITF inhib inactive, Shh pathway inh 64.7 and NOMO-1 viab 97.4.
For O=C(NCC(O)c1ccccc1)c1ccc(S(=O)(=O)N2CCOCC2)cc1 (stereo not given) the results were MITF inhib inactive and NOMO-1 viab inactive.
For C[C@@H]1CN([C@H](C)CO)C(=O)c2cccc(NC(=O)Nc3ccc4c(c3)OCO4)c2O[C@@H]1CN(C)Cc1ccc(C(=O)Nc2ccccc2N)cc1 the results were MITF inhib inactive and NOMO-1 viab 140.
For Cc1cc(C)cc(N(C(C)C(=O)Nc2cccc(Cl)c2)S(C)(=O)=O)c1 (stereo not given) the results were MITF inhib inactive and NOMO-1 viab inactive.
Cc1ccc(C(=O)O)cc1NC(=O)COc1ccc(C(C)(C)C)cc1 was read as MITF inhib inactive and NOMO-1 viab inactive.
For COc1cccc(NC(=O)c2ccc(OC)c(OC)c2)c1 the results were MITF inhib inactive, Shh pathway inh inactive and NOMO-1 viab inactive.
For O=C(Cc1ccccc1)c1ccccc1C(=O)NCc1ccc(F)cc1 the results were MITF inhib inactive, Shh pathway inh inconclusive and NOMO-1 viab inactive.
For COc1cc(CC(CO)C(CO)Cc2ccc(O)c(OC)c2)ccc1O (stereo not given) the results were MITF inhib inactive, Shh pathway inh inactive and NOMO-1 viab inactive.
C=C(C)[C@@]12O[C@@H]1[C@@]1(C)C(=CC2=O)CC[C@@H](O)[C@@H]1C was read as MITF inhib inactive, Shh pathway inh inactive and NOMO-1 viab 114.
Screening C[C@@H]1CN([C@@H](C)CO)C(=O)c2cccc(NC(=O)c3nc4ccccc4s3)c2O[C@@H]1CN(C)Cc1ccc(C(F)(F)F)cc1 returned MITF inhib inactive, Shh pathway inh inactive and NOMO-1 viab 99.
CCOC(=O)c1cnc2cc(C(F)(F)F)ccc2c1N(C)Cc1ccccc1 was read as MITF inhib inactive, Shh pathway inh inconclusive and NOMO-1 viab inactive.
For CCOC(=O)c1c(CNC(C)C)oc2ccc(OC)cc12 the results were MITF inhib inactive, Shh pathway inh inactive and NOMO-1 viab inactive.
`CC12CC3(C)CC(C)(C1)CC(C(=O)NC(=S)NC(C)(C)C)(C2)C3` gave MITF inhib inactive, Shh pathway inh inactive and NOMO-1 viab inactive.
Screening C[C@@H]1CN([C@H](C)CO)C(=O)Cc2cc(NC(=O)CCCCCC(=O)Nc3ccccc3N)ccc2O[C@@H]1CN(C)Cc1ccc(-c2ccccc2)cc1 returned MITF inhib inactive and NOMO-1 viab 140.6.
Screening Cc1c(Br)sc2sc(-c3ccnc(SCC(=O)NC(C)C)n3)c(C)c12 returned MITF inhib inactive, Shh pathway inh inactive and NOMO-1 viab 115.
`COc1ccc(-c2nnc(SCCCN3C(=O)c4cccc5cccc(c45)C3=O)n2C)cc1OC` gave MITF inhib inactive and NOMO-1 viab inactive.
C=C[C@@]12COC(=O)C(=C)C1[C@@H](O)[C@H](C(=C)C(=O)OC)[C@@H](OC(=O)C(=C)CO)C2 (stereo not given in full) was read as MITF inhib inactive, Shh pathway inh inactive and NOMO-1 viab 116.
Screening COc1ccccc1N1CCN(CCC(=O)Nc2ccc(Br)c(C)c2)CC1 returned MITF inhib inactive and NOMO-1 viab inactive.
CCN(CC(=O)O)S(=O)(=O)c1ccc(OC)cc1 was read as MITF inhib inactive and NOMO-1 viab inactive.
Screening O=C1COc2ccc(S(=O)(=O)NCCOc3ccccc3)cc2N1 returned MITF inhib inactive and NOMO-1 viab inactive.

Assay outcomes deposited in PubChem by Broad Institute.
